Sampled rows, rich in hits. Any-hit rate of the full collection: about 2.6%.
Cruzain Triton: inhibitors of Trypanosoma cruzi cruzain with detergent. Potency, µM, for inactives: max response, negative = inhibition, actives largely listed as inhibitors. P25779. purified cruzain, Z-FR-AMC fluorescence, 0.01% Triton. 0.43% of 200,000 active. AID 1478;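 note: plate controls were neutral wells for no effect and buffer without enzyme for full effect; nearly all actives have a fitted effect of over 40% in size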
Target sequence (P25779 123-467 limits assumed): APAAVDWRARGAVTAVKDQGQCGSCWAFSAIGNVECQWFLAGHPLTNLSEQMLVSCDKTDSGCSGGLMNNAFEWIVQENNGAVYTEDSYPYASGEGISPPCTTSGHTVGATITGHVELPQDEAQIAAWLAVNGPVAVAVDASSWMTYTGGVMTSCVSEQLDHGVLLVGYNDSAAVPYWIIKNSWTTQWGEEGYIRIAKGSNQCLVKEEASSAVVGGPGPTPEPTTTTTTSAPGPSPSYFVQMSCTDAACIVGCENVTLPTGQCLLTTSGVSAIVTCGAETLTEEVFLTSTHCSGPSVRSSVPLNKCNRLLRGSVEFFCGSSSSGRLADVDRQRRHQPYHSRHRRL
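In this qHTS format, compounds are incubated with 1.5 nM cruzain for 15 min at room temperature before 2 uM Z-FR-AMC is added. Release of AMC is followed at 360/450 nm, and progress is taken as the 60 s fluorescence difference.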
Cruzain inh noDet: inhibitors of Trypanosoma cruzi cruzain without detergent; AID 1476; purified cruzain, Z-FR-AMC fluorescence, no detergent; Potency, µM, inactives show max response, negative = inhibition, actives largely listed as inhibitors; 2.3% of 200,000 active;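 note: plate controls were enzyme without inhibitor for no effect and buffer without enzyme for full effect; nearly all actives have a fitted effect of over 40% in size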
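Purified cruzain at 1.5 nM, pre-incubated 15 min with compound at room temperature in 100 mM sodium acetate pH 5.5, 5 mM DTT, 0.00005% Triton X-100. Reaction started with 2 uM Z-FR-AMC; AMC fluorescence increase over 60 s gives rate.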
* marks the source's active call; other numbers are inactive results; ? = inconclusive. Calls come from the whole dose curve; as a rule, active = well fitted curve in the direction sought with a large enough effect; inconclusive = small, poorly fitted or top-dose-only effect, or another doubt; inactive = no such curve, though single readings can be large; an effect the other way counts as inactive or inconclusive. Potency is the fitted concentration of half-maximal effect.

SMILES	Cruzain Triton	Cruzain inh noDet
Cc1nnc(SCC(=O)N2c3ccccc3CC2C)s1 (configuration not stated)	3.1%	5.1%
C/C(CC(=O)Nc1ccc(C)c(Cl)c1)=N\NC(=O)Cc1ccccc1	-2.6%	11.4%
NC(=S)N/N=C/c1cc([N+](=O)[O-])ccc1OCCOc1ccccc1	0.251µM*	0.159µM*
CCc1ccc(S(=O)(=O)/N=C2/C=C(Sc3ncn[nH]3)C(=O)c3ccccc32)cc1	-13.7%	25.1µM*
Cc1ccc(C(=O)OCC(=O)c2c[nH]c3ccccc23)cc1	-3.3%	?
Cc1ccc(-c2c3c(nc4sc(C(N)=O)c(N)c24)CCC3)cc1	-9.6%	-3.0%
CCc1ccccc1Nc1nn2c(=O)c3ccc(C(=O)NCc4ccccc4OC)cc3nc2s1	-4.1%	12.6µM*
O=C(COC(=O)c1cc([N+](=O)[O-])ccc1NCc1ccccc1)NC1CCCc2ccccc21 (configuration not stated)	1.6%	25.1µM*
NC(=O)CSc1nc2ccccc2n1Cc1ccccc1	-3.7%	-3.4%
Cc1cc(C(=O)NCC(=O)OC(C(=O)Nc2cc(C(F)(F)F)ccc2Cl)c2ccccc2)ccc1[N+](=O)[O-] (configuration not stated)	4.47µM*	31.6µM*
N#Cc1c(-c2ccccc2)cc(C2CC2)nc1SCC(=O)c1cccs1	1.4%	?
COc1ccc2[nH]c3c(NCc4ccco4)ncnc3c2c1	17.8µM*	?
CCCSc1nc2c(cnn2-c2ccc(C)c(C)c2)c(=O)[nH]1	-0.1%	-21.6%
Cc1cccc(OCCCCn2nnc3sc4c(c3c2=O)CCC(C)C4)c1 (configuration not stated)	-1.4%	-9.3%
COc1ccc(C(=S)N2CCCCCC2)cc1	14.1µM*	-2.4%
FC(F)(F)c1ccc(C2[C@H]3CN(Cc4ccc(-c5ccccc5)cc4)[C@H](c4ccccc4)C34CC2(c2cccnc2)C4)cc1 (some centres not stated)	7.0%	-6.4%
COCCn1c(=O)c(-c2cccs2)nc2cnc(N3CCOCC3)nc21	2.2%	3.2%
CCN(CC)c1ccc(NS(=O)(=O)c2ccc(-c3coc(C)n3)cc2)c(C)c1	-9.7%	-13.8%
CCN(CC)c1ccc(NC(=O)C2CCN(S(=O)(=O)c3c(C)noc3/C=C/c3ccccc3F)CC2)c(C)c1	1.3%	-9.7%
CCc1ccc(-c2cc(-c3n[nH]c(=S)n3CC)c3ccccc3n2)cc1	-3.4%	15.8µM*
Cc1ccc(NC(=O)CCC(=O)OCC(=O)c2ccc(-c3ccccc3)cc2)cc1	-5.3%	4.6%
COc1ccc(C)cc1N(C(=O)c1cccc(F)c1)c1nc2ccccc2s1	-7.2%	?
CCc1nnc2c3ccccc3nc(Nc3ccccc3OC)n12	0.6%	-9.2%
Cc1ccccc1OCC(=O)Nc1ccc(N2CCN(S(C)(=O)=O)CC2)cc1	8.3%	?
CC1CCN(c2ccc(NC(=S)NC(=O)c3ccc(-c4cccc([N+](=O)[O-])c4)o3)cc2)CC1	-0.3%	?
SMILES	Cruzain Triton	Cruzain inh noDet
O=C(NCCCc1nc2ccccc2n1Cc1ccccc1)C1CCCCC1	-6.1%	-6.9%
COc1cccc(C2CC(c3cccs3)=NN2C(=O)CSc2nc3ccccc3o2)c1OC (configuration not stated)	3.55µM*	?
O=C(Cn1cnc2sc(-c3ccccc3)cc2c1=O)NCc1ccccc1	1.4%	15.8µM*
O=C(c1ccco1)[C@@H]1[C@@H]2C(=O)N(c3ccc(F)cc3)C(=O)[C@@H]2C2c3ccccc3C=CN21 (some centres not stated)	-6.5%	-8.1%
CNC(=O)c1cnc2sc(N3CCCCCC3)nn2c1=O	3.9%	-6.0%
CCOC(=O)c1c(C)[nH]c(C(=O)COC(=O)CCSc2ccccc2)c1C	25.1µM*	-16.4%
COCCNC(=O)C1(C)Oc2ccccc2NC1=O (configuration not stated)	-4.4%	-2.2%
O=C(Cc1ccccc1)NCC(=O)OCC(=O)c1ccc([N+](=O)[O-])cc1	-13.7%	-17.5%
CCOc1cccc(C(=O)N(Cc2ccc(N(C)C)cc2)CC2CCCO2)c1 (configuration not stated)	-1.1%	6.2%
CCOc1ccc(-c2nc(SCC(=O)NCCOC)c(-c3ccc(OC)c(OC)c3)[nH]2)cc1	-14.3%	?
COc1ccc([N+](=O)[O-])cc1C1NN=C(c2ccccc2O)S1 (configuration not stated)	-0.5%	20µM*
Cn1c(=O)c2c([nH]c(=O)n2Cc2ccc(Cl)cc2Cl)n(C)c1=O	-2.4%	-3.6%
CCCCCCC(=O)Nc1c(O)c2ccccc2[nH]c1=O	-0.6%	?
Cc1[nH]n(-c2ncc(-c3ccccc3)s2)c(=O)c1C(c1ccc(Br)cc1)C(C#N)C#N (configuration not stated)	?	12.6µM*
Cc1cc2cc(CN(Cc3cccs3)C(c3nnnn3C(C)(C)C)C(C)C)c3nnnn3c2cc1C (configuration not stated)	-2.3%	7.94µM*
CCOC(=O)c1cc2c(=O)n3ccccc3nc2n(CC2CCCO2)c1=NC(=O)c1ccccc1OCC (configuration not stated)	-2.5%	0.1%
CC1CCN(c2ccccc2NC(=S)NC(=O)c2ccc(-c3cccc([N+](=O)[O-])c3)o2)CC1	1.7%	7.94µM*
COc1ccc(-c2cc(-c3ccccc3)nc(SCC(=O)Nc3nccs3)c2C#N)cc1	-8.0%	7.94µM*
Cc1nc2nc(-c3ccccc3)cc(=O)n2[nH]1	0.6%	-3.3%
CCC1CCc2c(sc(NC(=O)C3c4ccccc4Oc4ccccc43)c2C(N)=O)C1 (configuration not stated)	-0.5%	25.1µM*
C=C(C)Cn1c(SCC)nc2ccccc2c1=O	-5.7%	-4.1%
Nc1nonc1-c1nc2ccccc2n1CC(=O)Nc1cccc(C(F)(F)F)c1	-3.5%	?
O=C(Oc1ccc(N(Cc2cccs2)C2=NS(=O)(=O)c3ccccc32)cc1)c1ccc(Cl)cc1	-1.5%	31.6µM*
O=C(Nc1ccc2nc(-c3cccs3)[nH]c2c1)c1ccco1	-22.0%	20µM*
O=C(Nc1ccc2nc(-c3cccs3)[nH]c2c1)c1cccs1	3.2%	17.9%
SMILES	Cruzain Triton	Cruzain inh noDet
Cc1ccc(C(=O)c2ccc([N+](=O)[O-])cc2)cc1	2.0%	-1.3%
c1coc(CN2CN=C(Nc3nc4ccccc4s3)NC2)c1	?	12.6µM*
N#Cc1cccc(-n2c(-c3ccccc3)nnc2-c2ccccc2)c1C#N	-8.5%	?
CCOC(=O)C1=C(c2ccccc2)N=c2s/c(=C\c3ccc(O)cc3)c(=O)n2C1c1cccs1 (configuration not stated)	0.7%	12.6µM*
O=C(Cc1ccccc1)NCC(=O)OCC(=O)c1cccc([N+](=O)[O-])c1	-27.0%	-21.7%
COC(=O)c1ccc(C23CC4(C2)[C@H](CN(Cc2ccc(-c5ccccc5)cc2)[C@@H]4c2ccccc2)C3c2ccc(C(F)(F)F)cc2)cc1 (some centres not stated)	1.0%	?
CCc1ccc(CNC(=O)c2sc3ncnc(N(C)C4CCCCC4)c3c2C)cc1	-3.0%	3.4%
CCOc1ccc(-c2cn3c(n2)sc2cc(C(=O)NC(C)C45CC6CC(CC(C6)C4)C5)ccc23)cc1 (configuration not stated)	-3.5%	0.2%
CC(C)(C)NC(=O)c1cnn(-c2ccccc2)c1C1CCN(C(=O)OC(C)(C)C)CC1	-0.1%	-1.5%
CC12CCC(C(=O)N(CSC(=S)N/N=C\c3ccccc3)C1=O)C2(C)C (configuration not stated)	-3.2%	-1.3%
CCSC1=C(C#N)C(c2cccs2)C(C(=O)OC)=C(C)N1 (configuration not stated)	-2.3%	-11.3%
COc1cccc2cc(-c3nc4sc(C(=O)Nc5ccc(F)cc5F)c(C)c4c(=O)[nH]3)c(=O)oc12	4.0%	-7.3%
CC(C)CNC(=O)C(=O)Nc1c2c(nn1-c1ccc(Cl)cc1)CSC2	1.3%	?
CCOC(=O)c1sc(NC(=O)c2ccccc2OC)nc1C	-5.8%	5.1%

Screens from PubChem.
